HT1080 IDH1KD tx = kills HT-1080 cells with IDH1 knockdown | HT-1080 IDH1 knockdown viability, ATP luminescence, 48 h | Potency, µM (highest dose often 46.1 µM), for inactives: at the top dose activity, negative = toxicity, most hits filed as cytotoxic | 360,000 tested, 2% active | AID 686971;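 further: 0% = DMSO wells and -100% = cell-free medium wells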
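HT-1080-IDH1KD cells (IDH1 knocked down), 750/well in RPMI with 5% FBS, treated with compound 48 h at 37 degrees C. Viability by CellTiter-Glo luminescence, normalised to DMSO and no-cell wells; concentration-response curves classed.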
S2 tox = reduces viability in counter-screen for ATXN expression inhibitors; S2 cells (HEK-293 line with an ATXN2-luciferase reporter) viability, CellTiter-Fluor protease fluorescence, 24 h; Potency, µM (top dose mostly 56.7 µM), actives largely listed as cytotoxic; 400,000 tested, 0.49% active; AID 651635; further: nearly all actives have a fitted effect of over 40% in size
HepG2 tox = kills HepG2 cells in TGF-b inhibitor counter-screen; 410,000 tested, 0.76% active; AID 588856; Potency, µM (titrated, usually from 46.1 µM), inactives show at the top dose activity change, negative = cytotoxicity, most hits filed as cytotoxic; HepG2 CAGA-GFP viability, ATP luminescence, 18 h
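HepG2 CAGA-GFP cells (1000/well, DMEM with 1% FBS) received compound, then TGF-beta at 500 pg/mL final, and were incubated 18 hours at 37 degrees C. Viability was read by CellTiter-Glo luminescence. Media-only wells were set as complete cell-killing and DMSO as no toxicity.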
TGFb inhibitor = TGF-b pathway inhibition | HepG2 CAGA-GFP TGF-b/SMAD3 reporter, GFP fluorescence, 18 h; TGF-beta stimulated, 500 pg/mL final | Potency, µM (doses to about 46.1 µM), for the others: at the top dose activity, negative = inhibition, usual class: inhibitors | 410,000 tested, 1.2% active | AID 588855; further: on the % scale 0 is the no-effect control and ±100 the full control effect; nearly all actives have a fitted effect of over 65% in size
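Inhibition was scored as loss of TGF-beta-induced (500 pg/mL final, 18 hours, 37 degrees C) GFP in HEPG2 cells carrying a CAGA-GFP reporter, in DMEM with 1% FBS. Well GFP was summed per cell; Activity was normalised to unstimulated and stimulated DMSO wells, then concentration-response fitting.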
ATXN2 expr inh = reduces ATXN2 reporter expression in HEK-293 cells. HEK-293 ATXN2-luciferase reporter, luminescence, 24 h. Potency, µM (doses to about 57 µM), for the others: at the highest dose activity change, negative = inhibition, hits mostly inhibitors. 360,000 tested, 0.72% active; further: on the % scale 0 is the no-effect control and ±100 the full control effect; nearly all actives have a fitted effect of over 55% in size
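qHTS (up to 57 uM final) was run with 24 h compound exposure of reporter cells at 37 °C. Each well was multiplexed: SteadyGlo luminescence measured ATXN2-luciferase expression after a fluorogenic Gly-Phe-AFC viability readout (25 uM final).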
HT1080-NT tox = kills 2HG-producing HT-1080-NT fibrosarcoma cells; HT-1080-NT fibrosarcoma viability, CellTiter-Glo ATP luminescence, 48 h; Potency, µM (series often up to 46.1 µM), without a hit: at the top dose activity, negative = less viability, actives largely listed as cytotoxic; 360,000 tested, 1.6% active;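 further: NT is the 2HG producing partner of a matched IDH1 knockdown line; 0% = DMSO-treated cells and -100% = media-only wells without cells; nearly all actives have a fitted effect of over 55% in size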
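HT-1080-NT; 750 cells/well; 5% FBS RPMI; 48 h compound, 37 degrees C; CellTiter-Glo luminescence; curve fitting and curve-class assignment.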
An asterisk follows results filed as active; i = inactive; ? = inconclusive; . = no result given; [ ] = another dose, or the depositor's remark. Hits are enriched below; roughly 3.8% of the tested compounds scored in any of these assays. The call rests on the fitted dose curve; in most records, active means well fitted curve in the direction sought with a large enough effect; inconclusive means small, poorly fitted or top-dose-only effect, or another doubt; inactive means no such curve, though single readings can be large; an effect the other way counts as inactive or inconclusive. Potency means the concentration at half of the fitted maximal effect.

SMILES	HT1080 IDH1KD tx	S2 tox	HepG2 tox	TGFb inhibitor	ATXN2 expr inh	HT1080-NT tox
C[C@H]1CN([C@@H](C)CO)C(=O)c2cccc(NC(=O)Nc3ccc(C(F)(F)F)cc3)c2O[C@@H]1CN(C)S(=O)(=O)c1ccc(Cl)cc1	25.9µM*	.	-87.7%	?	?	?
Cc1ccc(-n2nc3c(N4CCC(C(=O)NCCc5ccco5)CC4)nnc(C)c3c2C)cc1	?	i	-16.2%	?	-38.7%	?
Cc1cc(CNC(=O)c2cnn(-c3ncc4c(n3)-c3ccccc3CCC4)c2C2CC2)on1	.	i	.	.	.	.
CCOC(=O)Nc1nc(-c2ccccc2)c(C(=O)c2ccccc2)s1	0.581µM*	i	8.0%	?	0.7%	0.581µM*
CCC1(C2CCN(C(=O)c3ccccc3Cl)CC2)NC(=O)N(CCc2scnc2C)C1=O (stereo unspecified)	.	i	.	.	.	.
COc1ccc(N2C3=C(CC4=C2CCCC4=O)C(=O)CCC3)cc1	-13.1%	i	0.9%	-12.2%	-18.0%	-2.1%
Cc1oc(-c2ccccc2F)nc1CS(=O)CC(=O)NCc1ccc(Cl)cc1 (stereo unspecified)	7.0%	i	-11.8%	-9.3%	15.3%	-3.7%
CC[C@H](C)C(=O)O[C@H]1C[C@@H](C)C=C2C=C[C@H](C)[C@H](CC[C@@H]3C[C@@H](O)CC(=O)O3)[C@H]21	20.6µM*	?	-42.6%	92.0%	5.4%	18.4µM*
Cc1ccc(-n2ncc(Br)c(Br)c2=O)cc1	5.17µM*	21.2µM*	-109.9%	3.16µM*	?	4.61µM*
CCCc1nc2ccc(C)cn2c1Cc1ccc(C)cc1	?	25.1µM*	-21.7%	?	?	?
COc1cccc(NC(=S)NCCC(c2ccccc2)c2ccccc2)c1	-22.8%	i	-8.1%	?	-19.4%	-19.7%
C#CCN(Cc1nc(N2CCOCC2)c2ccc(Cl)cc2n1)Cc1ccco1	.	i	.	.	.	.
O=C(/C=C/c1ccco1)Oc1cc(Br)cc(/C=N/NC(=O)c2ccccc2O)c1	1.84µM*	i	-61.3%	10µM*	?	?
O=C1CCCN1CCC(=O)N1CCCC(Nc2ccc(F)c(F)c2)C1 (stereo unspecified)	1.7%	i	-6.4%	2.4%	26.5%	-0.1%
CC(C)N1C(=O)S/C(=C/c2ccc(Sc3nc4ccccc4[nH]3)o2)C1=O	?	i	-18.7%	20µM*	?	-4.2%
COc1ccc(C2NC(=S)N3C(c4ccc(OC)c(OC)c4)NC(=S)N23)cc1OC (stereo unspecified)	.	i	.	.	.	.
NS(=O)(=O)c1ccc(NC2=CC(=O)c3ccccc3C2=O)cc1	.	.	.	.	-15.7%	.
O=C(COC(=O)/C=C/c1ccc([N+](=O)[O-])cc1)Nc1ccc2[nH]c(=O)[nH]c2c1	5.7%	i	-2.9%	0.0%	6.4%	0.4%
Oc1ccccc1Nc1nc(NCC2CCCO2)c2ccccc2n1 (stereo unspecified)	-9.5%	?	-22.3%	-8.0%	?	-4.6%
Cc1nc2cc(C(=O)N3c4ccccc4CC3C)ccc2s1 (stereo unspecified)	13µM*	i	2.7%	0.0%	3.3%[11.3 µM]	11.6µM*
CCOc1c(Br)cc(/C=C(\C#N)C(=O)NC2CC2)cc1OC	?	i	-33.2%	-25.4%	-4.4%	23.1µM*
CC(C)NC1=C(Cl)C(=O)c2ccccc2C1=O	7.08µM*	?	8.91µM*	10µM*	-15.8%	?
CCN(CC)C(=O)[C@H]1C[C@H](CC(=O)NCCCn2ccnc2)C(=O)N2CCc3c([nH]c4cc(-c5ccco5)ccc34)[C@]12C	-0.6%	i	-11.7%	-4.1%	3.5%	-0.8%
Cc1ccc2nc(C3CCCCC3)c(Cc3ccccc3)n2c1	?	12.6µM*	-63.2%	?	?	?
COc1ccc(C(=O)Nc2cc([N+](=O)[O-])ccc2N2CCCC2)cc1	-3.1%	i	-1.0%	-0.3%	-0.2%	-4.7%
SMILES	HT1080 IDH1KD tx	S2 tox	HepG2 tox	TGFb inhibitor	ATXN2 expr inh	HT1080-NT tox
CCCc1nc2ccccc2c(=O)n1/N=C/c1c(C)[nH]n(-c2ccc(C)cc2)c1=O	18.4µM*	i	-89.3%	?	?	16.4µM*
COc1ccc(-c2csc(NC(=S)NC(=O)/C=C/c3ccco3)n2)cc1OC	18.4µM*	?	-27.4%	9.9%	-31.9%	11.6µM*
COc1ccc(CN2CCCC(c3nc(C)ncc3-c3ccc(F)cc3)C2)c(OC)c1OC (stereo unspecified)	.	i	.	.	.	.
CC(C)NC(=O)c1cn(C2CCCN(C(=O)c3cc4ccccc4oc3=O)C2)nn1 (stereo unspecified)	.	i	.	.	.	.
CC(=O)Nc1cccc(NC(=O)C(=O)NCCc2csc3nc(-c4ccccc4F)nn23)c1	.	i	1.4%	-4.5%	11.0%	.
COc1cccc(-c2ccc(NC(=O)C3CCCN(Cc4cnn(C)c4)C3)cc2)c1 (stereo unspecified)	16.4µM*	?	-29.1%	-23.1%	-22.4%	?
CC1CCN(C2=C(NS(=O)(=O)c3ccc(Br)cc3)C(=O)c3ccccc3C2=O)CC1	-24.0%	?	-43.2%	?	.	18.4µM*
Cc1ccc(-n2c(SCC(=O)N/N=C/c3c(C)nn(-c4ccccc4)c3C)nc3ccccc3c2=O)cc1	-21.6%	?	-39.1%	?	-22.5%	-17.2%
CC(=O)N(Cc1ccc(F)cc1)C1=C(NCCc2ccccc2)C(=O)c2ccccc2C1=O	5.17µM*	28.2µM*	3.98µM*	?	12.6µM*	5.8µM*
CCC(Oc1ccc(F)cc1)C(=O)Nc1nc(-c2ccc(F)cc2)ns1 (stereo unspecified)	.	.	-52.0%	-21.8%	.	.
O=C(CCl)N(c1ccc(Cl)cc1)c1c[nH]c2ccccc12	4.61µM*	17.8µM*	17.8µM*	15.8µM*	?	7.31µM*
CCc1nc2ccc(C(=O)NCCCN(C)C)cn2c1N(C)CCCc1ccccc1	23.1µM*	?	-79.4%	17.5%	?	18.4µM*
CCN(CC)CCC(c1ccc2c(c1)OCO2)c1c(OC)cc(OC)c2ccc(=O)oc12 (stereo unspecified)	-0.2%	10µM*	-15.7%	-0.1%	10.3%	-2.8%
CCOc1ccc(N(C(=O)c2ccc(OC)cc2)S(=O)(=O)c2ccc3c(c2)n(C)c(=O)n3C)cc1	.	?	-6.6%	27.6%	-8.3%	.
Cc1ccc(C(=O)N(Cc2cc3cccc(C)c3nc2N(C)C)CC2CCCO2)cc1 (stereo unspecified)	.	i	.	.	.	.
CCOC(=O)C1(CCc2ccccc2)CCN(Cc2c(O)cccc2OC)CC1	32.6µM*	i	-51.5%	?	-30.0%	?
